Data as given in PubChem BioAssay (NCATS).
Inconclusive results are not listed. Values without a mark were called inactive. The source made the active and inactive calls. Calls follow the shape of the dose curve; as a rule, active = well fitted cell-killing curve with a large enough effect; inconclusive = small, poorly fitted or top-dose-only effect, or effect the other way; inactive = no such curve, though single readings can be large or run the other way.

Test: Viability qHTS for spleen associated tyrosine kinase inhibitor (SYKi) drug resistant MV4-11 cells (AID 1963824); also: nearly all actives have a fitted effect of over 35% in size
Conditions: SYKi-resistant MV4-11 viability, CellTiter-Glo, 72 h; series mostly up to 45 µM; viability, % of control: at the top concentration
Outline: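 CellTiter-Glo luminescence, read 10 min after reagent addition, reports viability after a 72 hr compound exposure. Cells are an MV4-11 line made resistant to SYK inhibition, seeded at 500 per well onto compound-containing plates.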
Potency is read from the fitted curve at half-maximal effect.

| SMILES | viability, % of control | Potency |
| --- | --- | --- |
| O=C1OC2(c3ccc(O)cc3Oc3cc(O)ccc32)c2ccccc21 | 57.2% |  |
| Cc1cc2c(F)c(Oc3ncnn4cc(OCC(C)O)c(C)c34)ccc2[nH]1 (configuration not stated) |  | 8.2 µM (active) |
| Cc1ccc(S(=O)(=O)NCc2ccc(C(=O)NCCN(Cc3ccccc3)C(C)C)cc2)cc1 |  | 14.6 µM (active) |
| CCCNCCOc1ccc(NC(=O)c2c[nH]c3c2C(=O)CCC3)cc1F |  | 2.91 µM (active) |
| Nc1ncnc2c1ncn2CCNCCCCCO | 104% |  |
| Cc1cc(Nc2nc(NC(C)c3ccc(F)cc3)c(C#N)cc2F)n[nH]1 (configuration not stated) |  | 0.461 µM (active) |
| CC1OC(O[C@H]2[C@@H](O)C[C@@]3(C)C([C@H](O)C[C@]4(C)C3CC=C3C5CC(C)(C)CC[C@]5(C(=O)OC5OC(CO)C(O)C(O)C5OC5OCC(OC6OCC(OC7OCC(O)C(O)C7O)C(O)C6O)C(OC6OCC(O)(CO)C6O)C5O)CC[C@]34C)[C@]2(C)CO)C(O)C(O)C1O (some centres not stated) | 97% [at 9.25 µM] |  |
| Cc1cc(Cn2cnc3c2CC(C(=O)O)N(C(=O)C(c2ccccc2)c2ccccc2)C3)ccc1N(C)C (configuration not stated) | 95.7% |  |
| O=C(NCc1ccccc1)[C@H](Cc1ccccc1)NC(=O)[C@H]1O[C@@H]1C(=O)NCCc1ccc(O)cc1 |  | 13.2 µM (active) |
| COc1ccc(-c2csc(NC(=O)[C@H]3CCCCN3S(=O)(=O)c3ccc(C)cc3)n2)cc1 |  | 5.17 µM (active) |
| O=C(/C=C/c1cccnc1)c1ccncc1 |  | 6.51 µM (active) |
| C/C=C(\C)C(=O)O[C@H]1[C@@H](O[C@]2(COC(=O)CC(C)C)O[C@H](COC(=O)C(C)CC)[C@@H](OC(C)=O)[C@@H]2O)O[C@H](COC(C)=O)[C@@H](O)[C@@H]1O (some centres not stated) | 94.5% [at 17.3 µM] |  |
